Source: PubChem BioAssay (The Scripps Research Institute Molecular Screening Center)
ssDAF-12 act – S. stercoralis DAF-12 activation, primary screen; 1% of 370,000 active; activation, % at 6.8 µM; HEK293 ssDAF-12/GRIP1 lit1-tk-luc reporter, luminescence; % of 3 µM dafachronic acid response;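 active = activation above the mean over all tested compounds plus 3 SD, cut at about 0.9% in these data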;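 also: 0% = DMSO-only wells and 100% = 3 µM delta7-dafachronic acid wells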
AHR activator – human AHR activation. P35869. AHR-responsive luciferase reporter cells, luminescence. activation, % at 5 µM. 2.5% of 320,000 active. AID 2796; in the data active = activation above about 47%;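 also: 0% = vehicle wells and 100% = reference agonist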
hcDAF12 agonist – H. contortus DAF-12 activation, primary screen | activation, % at 6.8 µM | HEK293 hcDAF-12 lit1-tk-luc reporter, luminescence; 0% DMSO, 100% Δ7-dafachronic acid | 1.4% of 370,000 active | AID 652067;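 active = activation above the mean of all tested compounds plus 3 SD, cut at about 5.5% in these data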;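 also: 100% = response to 3 µM Δ7-dafachronic acid high control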
hgDAF12 agonist – activates the H. glycines DAF-12 receptor ligand-binding domain | 1.8% of 370,000 active | activation, % at 6.8 µM | HEK293 GAL4-hgDAF12 UAS-luciferase reporter, agonist luminescence; normalized to butyrate control | AID 687014;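 active = activation above a cutoff set at the mean of all screened compounds plus 3 SD, cut at about 10% in these data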;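 also: 0% = DMSO wells and 100% = sodium butyrate wells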
DAX1 inh-1 – NR0B1 (DAX1) inhibition | AID 504766 | P51843 | HEK293 Gal4-DAX1 luciferase reporter, luminescence | inhibition, % at 6.75 µM | 0.99% of 340,000 active;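 active = inhibition above the mean over all tested compounds plus 3 SD, cut at about 4.2% in these data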;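 also: 0% = DAX1-transfected cells with DMSO and 100% = empty-vector control cells with DMSO; inhibition shows as a rise in luminescence from relieved DAX1 repression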
Target sequence (P51843 207-470 limits assumed): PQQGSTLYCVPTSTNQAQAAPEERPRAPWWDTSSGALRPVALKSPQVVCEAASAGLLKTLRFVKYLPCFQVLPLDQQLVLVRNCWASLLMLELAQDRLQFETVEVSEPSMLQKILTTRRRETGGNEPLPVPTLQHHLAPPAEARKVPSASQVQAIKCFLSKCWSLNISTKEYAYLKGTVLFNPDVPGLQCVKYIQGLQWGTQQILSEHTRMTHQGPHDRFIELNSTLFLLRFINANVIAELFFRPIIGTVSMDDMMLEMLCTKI
DAX1 inh-2 – inhibitors of DAX1 repression of SF-1 activated StAR promoter | 1.1% of 370,000 active | HEK293T StAR-luciferase reporter, SF-1/DAX-1 repression relief | inhibition, % at 6.8 µM;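 active = inhibition above the mean over all tested compounds plus 3 SD, cut at about 3.6% in these data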;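 also: 0% = DAX-1 cells with DMSO and 100% = cells lacking DAX-1 with DMSO; higher inhibition means more luminescence from relief of DAX-1 repression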
hgDAF12 conf – confirmation of H. glycines DAF-12 agonists; shares compounds with hgDAF12 agonist; HEK293 GAL4-hgDAF12 luciferase reporter, agonist mode; percent of butyrate response; activation, % at 6.8 µM; 80% of 3,300 active;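 active = mean activation over triplicate wells above the hit cutoff derived from the earlier primary screen, cut at about 11% in these data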;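 also: 0% = DMSO low control and 100% = 2 mM sodium butyrate high control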
LXR ag 2 – LXR-beta agonism as DAF-12 counter-screen; HEK293 Gal4-LXR luciferase reporter, 24 h; shares compounds with hgDAF12 agonist; 3,300 tested, under 10 active; activation, % at 6.8 µM;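 active = mean activation of the triplicate above a set limit carried over from the primary screen, none filed active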
Numbers without * were called inactive; · = no result given. Rows were chosen to be rich in hits. Some 5.7% of all compounds tested hit in one or more screens of this group.

SMILES	ssDAF-12 act	AHR activator	hcDAF12 agonist	hgDAF12 agonist	DAX1 inh-1	DAX1 inh-2	hgDAF12 conf	LXR ag 2
CC(=O)c1ccc(NC(=O)c2ccc3snnc3c2)cc1	-1	10	1	14*	0	4	12*	1
C=CCN1C=CC(=C/C=C(/C#N)C(=O)OCC)C=C1	1	4	5.6*	16*	3	3	16*	1
C(=C\c1nnc2c3ccccc3ncn12)/c1ccccc1	2.5*	67*	6.1*	15*	-2	1	18*	1
Cc1nn(C)cc1/C=C/C(=O)c1ccccc1	0	21	5	18*	3	3	16*	1
CCOC(=O)Nc1ccc2nc(-c3cscn3)[nH]c2c1	0	·	3	16*	0	-1	14*	0
COc1ccc(S(=O)(=O)Nc2cc(Sc3ncn[nH]3)c(O)c3ccccc23)cc1	-3	·	-5	-13	·	-5	·	·
COC(=O)c1sccc1NC(=O)Nc1ccc(OC)c(OC)c1	0	-3	-1	0	1	0	·	·
O=C(NCc1ccc(Cl)cc1)c1ccncc1	0	3	-1	1	-1	0	·	·
CCCNC(=O)C1CC(=O)N(c2ccc(OCc3ccc(Cl)cc3)cc2)C1 (stereo not drawn)	0	2	5	15*	1	3	16*	1
O=C(C(c1ccccc1)c1ccccc1)N(Cc1ccco1)C1CCS(=O)(=O)C1 (stereo not drawn)	-1	-1	-2	-4	1	0	·	·
O=C(N/N=C1\CCCc2ccccc21)c1ccccc1Cl	-1	4	1	3	1	1	·	·
O=C(N/N=C/c1cn(-c2ccccc2)nc1-c1cc2ccccc2o1)c1c[nH]c2ccccc12	1	109*	4	19*	1	2	13*	1
Cc1ccc(C)c(C2=CSC3=NS(=O)(=O)CCN23)c1	-1	2	-1	1	1	1	·	·
Cc1nonc1C1CCCN1C(=O)c1cc(COc2ccc(F)cc2F)on1 (stereo not drawn)	0	8	3	15*	1	3	12*	1
Cc1ccc(Cc2c(-c3ccc(Br)cc3)nc3ccc(Br)cn23)cc1	0	·	2	17*	3	-2	9	0
Cc1ccc(NC(=O)C(=O)N2CCCC2)cc1Cl	0	5	2	15*	3	3	13*	0
CC(C)(OC(=O)c1ccc(C#N)cc1)c1cc2ccccc2c(=O)o1	-1	-1	-1	2	-1	0	·	·
Cc1cccc2nc(CSc3ccccc3N)cn12	1	17	4	8	3	2	·	·
O=C(N=C1N=C2C=CC(Br)=CN2Cc2ccccc21)c1ccc([N+](=O)[O-])cc1[N+](=O)[O-]	1.1*	94*	5	14*	1	1	14*	1
CC(C)CC(=O)N1CCN(Cc2ccc(C(F)(F)F)cc2)CC1	-2	2	0	-2	0	0	·	·
Cc1cc(NC(=O)c2nn(C)c(C)c2[N+](=O)[O-])no1	-1	0	-2	1	0	0	·	·
COc1ccccc1N(C(=O)c1ccco1)C(C(=O)NC1CCCC1)c1ccncc1 (stereo not drawn)	-1	14	-2	0	2	0	·	·
COc1ccc(CNC(=O)C2CCC(CNS(=O)(=O)c3ccc(C)cc3)CC2)cc1 (stereo not drawn)	-1	0	-3	-3	0	0	·	·
CC(=O)c1ccc(NC(=O)C2CC(=O)N(Cc3ccccc3)C2)cc1 (stereo not drawn)	-1	2	0	14*	1	1	10	0
Cc1ccc(-c2nc(-c3cccnc3)no2)cc1	0	-11	3	14*	3	3	18*	1
COc1ccc(S(N)(=O)=O)cc1C(=O)OCCCC(=O)c1ccccc1	-1	1	-1	-2	-1	-1	·	·
COc1cc(NC(=NS(=O)(=O)c2ccccc2)c2ccccc2)ncn1	1	·	5	10	3	2	·	·
COc1ccc(/C=C/c2ccc3cccc(O)c3n2)cc1Br	-1	0	-2	3	1	0	·	·
